FMDV inh – High Throughput Screening for Foot and Mouth Disease Virus Antivirals; FMDV antiviral cell-based qHTS; Potency, µM (top dose mostly 57.9 µM), for the others: at the highest dose activity change, negative = inhibition, most hits filed as inhibitors; actives 1.2% (n = 410,000); AID 1159524, 2015; calls by dose curve; tested in HEK293T cells; note: read-out not given here; potency is the fitted concentration of half-maximal effect; nearly all actives have a fitted effect of over 45% in size
VACV Venus inh – qHTS for Stage-Specific Inhibitors of Vaccinia Orthopoxvirus: Venus Reporter Primary qHTS. Potency, µM (titrated, usually from 36.5 µM), for the others: at the highest dose activity change, negative = inhibition, hits mostly inhibitors. AID 720580, 2013. Vaccinia virus Venus reporter expression, fluorescence. actives 0.46% (n = 330,000); calls by dose curve; tested in A549 cells; note: potency is the fitted concentration of half-maximal effect; nearly all actives have a fitted effect of over 30% in size
Vaccinia mCherry – qHTS for Stage-Specific Inhibitors of Vaccinia Orthopoxvirus: mCherry Reporter Primary qHTS. Vaccinia virus mCherry reporter infection, fluorescence. Potency, µM (highest dose often 36.5 µM), for the others: top-dose activity change, negative = inhibition, hits mostly inhibitors. actives 0.63% (n = 310,000). AID 720579, 2013; calls by dose curve; tested in A549 cells; note: potency is the fitted concentration of half-maximal effect; nearly all actives have a fitted effect of over 35% in size
HCMV antiviral – qHTS Assay for inhibitors of the human cytomegalovirus (HCMV); HFF cells, HCMV-luciferase reporter, 72 h; stronger effect = lower value; activity change, negative = inhibition, % at 57.5 µM; actives 4.5% (n = 410,000); AID 1259415, 2018; in the data active = activity change below about -60%; inconclusive = no clear call, values can overlap the other calls; inactive = above about -39%
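HFF cells seeded 16 h at 37C, treated with compounds, infected with luciferase-reporter HCMV at MOI 1 PFU/cell; luciferase read at 72 h post infection, normalized to buffer-only and Salinomycin controls.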
Giardia FBPA inh – qHTS Assay for Inhibitors of Fructose-1,6-bisphosphate Aldolase from Giardia Lamblia | purified Giardia FBPA | Potency, µM (top dose mostly 59.6 µM), for the others: top-dose activity, negative = inhibition, usual class: inhibitors | actives 0.71% (n = 290,000) | AID 2451, 2010; note: potency is the fitted concentration of half-maximal effect; nearly all actives have a fitted effect of over 55% in size
Target sequence (A8B2U2 whole entry, looked up): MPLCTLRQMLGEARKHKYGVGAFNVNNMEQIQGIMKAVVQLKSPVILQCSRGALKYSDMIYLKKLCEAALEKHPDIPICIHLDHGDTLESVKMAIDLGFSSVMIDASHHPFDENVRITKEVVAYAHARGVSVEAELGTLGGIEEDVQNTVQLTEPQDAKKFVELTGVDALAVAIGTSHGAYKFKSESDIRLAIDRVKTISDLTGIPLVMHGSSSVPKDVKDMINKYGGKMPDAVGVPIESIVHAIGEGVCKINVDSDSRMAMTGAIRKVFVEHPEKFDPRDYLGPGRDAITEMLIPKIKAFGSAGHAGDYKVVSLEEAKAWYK
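Giardia FBPA (40 nM reagent) was preincubated 10 min at RT with compound (up to 57.5 uM final), then substrate plus GAPDH/TPI/NAD/arsenate coupling system with diaphorase/resazurin was added; resorufin fluorescence (525/598 nm) was read after 20 min.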
HCV inhibitor – qHTS Assay for Inhibitors of Hepatitis C Virus (HCV); AID 651820, 2012; Potency, µM (series often up to 41.8 µM), for the others: at the top dose activity change, negative = inhibition, hits mostly inhibitors; actives 3.4% (n = 340,000); Huh7.5.1 HCVcc-Cre infection, luciferase reporter, 44 h; note: potency is the fitted concentration of half-maximal effect
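HCVcc-Cre virus at an moi near 0.5 was added right after compound to cells cultured 4 h from seeding (1,000 cells/well). Luciferase activity was determined 44 h later, 15 min after substrate addition at RT.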
Starred values were filed as active, the others as inactive; i = inactive; ? = inconclusive; . = no result given; [ ] = another dose, or the depositor's remark. Most compounds without a hit are left out; they make up all but 7.5% or so of the library. Unless noted, calls come from the whole dose curve; as a rule, active = well fitted curve in the direction sought with a large enough effect; inconclusive = small, poorly fitted or top-dose-only effect, or another doubt; inactive = no such curve, though single readings can be large; an effect the other way counts as inactive or inconclusive. % is set by controls: 0 for no effect and ±100 for the full control effect.

SMILES	FMDV inh	VACV Venus inh	Vaccinia mCherry	HCMV antiviral	Giardia FBPA inh	HCV inhibitor
COc1ccc(-c2cc(C(=O)Nc3ccc(C#N)cc3)no2)cc1	20.4%	-11.5%	-7.4%	-6.2	.	.
COc1ccccc1N1CCN(CCCCNS(=O)(=O)c2cccc3c(N(C)C)cccc23)CC1	.	.	.	.	-6.0%	.
Nc1c(C(=O)Nc2ccc(C(=O)O)cc2)sc2nc3c(cc12)CCCC3	15.8µM*	2.7%	-14.2%	26.8	.	.
CC(C)C[C@@H](CC(=O)N[C@H](CC(=O)N[C@@H]1CCCC[C@H]1C(=O)N[C@H](CC(=O)N[C@@H](CCC(=O)O)CC(=O)O)Cc1c[nH]c2ccccc12)C(C)C)NC(=O)[C@@H]1CNCC[C@H]1N	.	.	.	.	-22.0%	.
Cc1ccc(Cl)cc1N1CCN(c2cccc[n+]2C)CC1	-21.4%	-21.3%	-26.8%	-92.6*	3.6%	0.6%
O=C(NCC(c1ccco1)N1CCCC1)c1ccc(Cl)cc1 (stereo not given)	0.3%	18.5%	7.3%	-26.3	5.2%	-23.3%
CC(=O)c1ccc(Nc2nc(-c3sc(C)nc3C)cs2)cc1	25.1µM*	?	?	-28.5	.	.
N#Cc1ccc(-c2csc(NNC(=O)c3ccc(Br)cc3)n2)cc1	-23.4%	14.1µM*	.	-105.6*	6.4%	8.91µM*
Cc1cccc(NC(=O)CSc2nc3ccccc3nc2N2CC(C)OC(C)C2)c1 (stereo not given)	-0.3%	-12.0%	-7.5%	-11.2	-3.6%	11.2µM*
CC(C)COc1ccc(C(=S)N2CCCC2)cc1	-8.0%	-5.2%	i	?	.	-10.1%
CC(=O)Oc1ccc(-c2ccc(C(=O)Nc3cccc(S(=O)(=O)N4CCOCC4)c3)cc2)cc1	?	?	15.8µM*	-97.7*	-3.1%	?
COc1cccc2c1C(CCCC(=O)O)CCC2 (stereo not given)	-22.9%	-9.1%	i	-23.1	.	4.9%
Cc1cccc(COc2ncnc3nc[nH]c23)c1	-3.5%	-13.8%	i	4.1	0.4%	3.98µM*
Cc1ccc(S(=O)(=O)c2c(C)nn(C(C)(C)C)c2OC(=O)c2ccco2)cc1	12.6µM*	?	.	33.4	-7.2%	-3.9%
CCCCCCCCNC(C)C(O)c1ccc(SC(C)C)cc1 (stereo not given)	?	?	-2.8%	-81.9*	2.8%	-4.1%[8.37 µM]
O=C(CSc1nc(C2CC2)nc2ccccc12)Nc1ccccc1N1CCOCC1	25.1µM*	.	.	-72.0*	-4.1%	?
Cc1cc(=O)oc2c3c(cc(OCC(=O)NCc4ccccc4)c12)OC(C)(C)CC3	-28.3%	4.9%	-9.3%	57.3	13.0%	5.62µM*
CC(=O)c1ccc(Nc2nc(-c3ccccc3)nc3ccccc23)cc1	-27.3%	?	?	12.6	.	?
CC(=O)c1cccc(NC(=O)c2cc(=O)[nH]c3ccc(S(=O)(=O)N4CCOCC4)cc23)c1	-2.6%	0.6%	-14.1%	-10.6	.	-0.9%
Nc1c(C(=O)Nc2cccc(C(=O)O)c2)sc2nc3c(cc12)CCCC3	6.31µM*	-4.9%	-17.4%	94.5	-25.0%	4.3%
COCCCNC(=O)c1sc2nc(C)c(C(=O)Nc3ccc(C)cc3C)c(-c3ccc(Cl)cc3)c2c1N	?	-2.4%	7.1%	16.3	.	.
O=S(=O)(c1ccc(Cl)cc1)N1CCN(c2nc(-c3ccccc3)nc3ccccc23)CC1	.	-11.5%	-19.3%	.	.	.
Cc1cc(Cl)ccc1NC(=O)CS(=O)(=O)c1cccc2nsnc12	-3.1%	-17.0%	-25.9%	-18.5	.	.
CCc1ccc(C(=O)C(C)OC(=O)CNS(=O)(=O)c2ccc(C)cc2)cc1 (stereo not given)	41.9%	-20.4%	i	-7.3	.	15.5%
O=C(Nc1ccc(Cl)cn1)C1CCN(c2ncnc3c2nc2n3CCCCC2)CC1	?	?	-16.6%	-86.3*	3.4%	10µM*
SMILES	FMDV inh	VACV Venus inh	Vaccinia mCherry	HCMV antiviral	Giardia FBPA inh	HCV inhibitor
CCN(c1cccc(C)c1)c1ncnc2nc[nH]c12	-22.0%	-15.5%	i	-25.3	-1.0%	?
Cc1nc(-c2ccc(NC(=O)CC(C)C)cc2)cs1	17.8%	-13.8%	i	-76.0*	1.3%	-21.5%
Cc1ccc(C(=O)N2N=C(c3cccc(NS(C)(=O)=O)c3)CC2c2cccs2)cc1 (stereo not given)	-12.4%	.	.	-60.0*	8.9%	?
CC(=NNc1ccc2ccccc2n1)c1ccccn1	.	.	.	-101.0*	.	.
O=C(Nc1cccc(F)c1)NC1(C(=O)N2CCC(O)CC2)CCCCC1	12.6%	-8.2%	i	-99.0*	-4.8%	6.4%
CCCCN(CCCC)C(=O)c1cc2ccccc2c(=O)o1	12.2%	-4.4%	-2.0%	-68.1*	0.7%	-13.5%
N#CC(c1ccccc1O)N1N=C(c2ccccc2)CC1c1ccccc1 (stereo not given)	37.3%	.	.	-60.7*	-29.7%	?
CCN(CC)S(=O)(=O)c1ccc2oc(C(=O)NCC3COc4ccccc4O3)c(C)c2c1 (stereo not given)	?	.	.	-36.0	-0.6%	10µM*
CC(C)c1ccc(N2C(=O)CC(Sc3ncn[nH]3)C2=O)cc1 (stereo not given)	-29.3%	-0.8%	-7.1%	6.4	?	14.6%
CC(C)c1ccc(S(=O)(=O)c2cn(CC(=O)Nc3ccc(F)cc3)c3ccccc3c2=O)cc1	-17.6%	-21.9%	-17.1%	-107.1*	.	.
Cc1ccc(NC(=O)CSc2ccc(-c3cccs3)nn2)cc1Cl	-17.1%	-19.8%	-3.2%	6.4	.	.
COc1ccc(-c2nn(-c3ccccc3)cc2C(=O)NC(=S)N2CCOCC2)cc1OC	18.9%	.	.	-96.5*	.	-2.4%
CC(=O)c1c(C)[nH]c2ccc(OCC(O)CNCCc3ccccc3)cc12 (stereo not given)	.	-16.8%	-5.7%	.	.	.
CN(C)C(=O)COC(=O)c1ccccc1Nc1ccc(SC(F)F)cc1	16.3%	.	.	-66.9*	-14.7%	?
Cc1ccc2c(c1)c1c3n2CCN(CCC(=O)O)C3CCC1 (stereo not given)	0.1%	-18.6%	-16.6%	19.9	0.8%	23.9%
NC(=O)C1(N2CCCCC2)CCN(C(=S)Nc2cc(F)cc(F)c2)CC1	-8.4%	-8.7%	-2.6%	-64.2*	-0.2%	-0.5%
CCOc1ccc(NS(=O)(=O)c2ccc(C(=O)N(C)Cc3cccc(OC)c3OC)cc2)cc1	-19.5%	-17.3%	-26.3%	-31.0	.	12.6µM*
CC(=O)c1ccccc1-c1ccc2c(c1)CC(CNC(=O)c1cc(C)on1)O2 (stereo not given)	-25.9%	-4.8%	-20.0%	.	.	.
CC(=O)c1cccc(Nc2cc(C)nc3ccc(C)cc23)c1	-23.2%	-25.3%	-23.0%	-7.5	14.7%	?
CCOC(=O)c1sc(NC(=O)C(C)Oc2ccc(OC)cc2)c(C(=O)OCC)c1C (stereo not given)	-27.6%	-12.7%	i	-30.8	.	.
CC(C)Oc1ccc(CNC(=O)C2CCN(C(=O)N3CC(C)Oc4ccccc43)CC2)cc1 (stereo not given)	?	-17.4%	-10.7%	-11.9	.	.
Cc1nc(Nc2ccccc2)sc1C(=O)Nc1ccccc1	24.4%	-24.1%	-28.8%	16.9	-3.8%	?
CC(=O)Nc1ccc(NC(=O)C2CCCN(c3ncccn3)C2)cc1 (stereo not given)	13.7%	.	.	0.1	-1.2%	16.2%

Compound activity as filed in PubChem BioAssay.
